# Test results: PubChem BioAssay (Tox21)
# Active and inactive are the calls of the source. The call rests on the fitted dose curve; in most records, active means well fitted curve in the direction sought with a large enough effect in the repeat runs; inconclusive means weak or mixed curves; inactive means flat fitted curve, though single readings scatter. Residues, ends and D or L forms follow the SMILES beside them.
# Test: qHTS assay to test for compound auto fluorescence at 460 nm (blue) in HepG2 cell free culture (AID 720685)
# Details: Cell-free culture medium, blue autofluorescence 405/460 nm; series mostly up to 91.3 µM
# From the text: U.S. Tox21 Program National Center for Advancing Translational Sciences [NCATS] NIH Chemical Genomics Center [NCGC] U.S. Environmental Protection Agency [EPA] National Institutes of Environmental Health Sciences [NIEHS] National Toxicology Program [NTP] U.S. Food and Drug Administration [FDA] Tox21 Assay Overview: Compound auto fluorescence often interferes with screening of the compound library against various biological targets and signaling pathways. Some of these compounds may have fluorophoric properties. Such properties may interfere with the assay outputs resulting in false positives and/or negatives. To decrease such complications and ensure the compound activities are relevant in terms of biological response, the Tox21 10K compound library was screened for auto fluorescence. From the fluorophores used as reporter signals in our screening assays, the auto fluorescence equivalencies of compounds against three fluorophores have been evaluated: Triamterene, Fluorescein and Rose Bengal sodium for blue, green and red fluorescence, respectively. The fluorescence intensities were measured using Excitation/Emission wavelengths at 405/460nm, 485/535nm and 540/590nm for blue, green and red labels, respectively. This assay includes the blue fluorescence data.
# Tox21 Assay Protocol Summary: 5 uL of culture medium (MEM containing 10% FBS) per well was dispensed into black wall/clear bottom 1536-well plates using a Multidrop Combi Dispenser (ThermoFisher Scientific, Waltham, MA). After 23 nL compound or DMSO vehicle was transferred into assay plate by a pintool work station (Kalypsys, San Diego, CA), fluorescence intensities in the assay plates were measured by an Envision (PerkinElmer, Shelton, CT) plate reader using three labels for measuring blue, green and red fluorescence at […] 460, 535 and 590nm respectively.
row,SMILES,outcome
1,COc1c2occc2cc2ccc(=O)oc12,inactive
2,Nc1ccc(O)c(C(=O)O)c1,inactive
3,NC(N)=NC(=O)c1nc(Cl)c(N)nc1N,inactive
4,CCCCOC(=O)CC(CC(=O)OCCCC)(OC(C)=O)C(=O)OCCCC,inactive
5,CC(C)[C@@H]1CC[C@@H](C)C[C@H]1O,inactive
6,CCCCC(CC)COC(=O)/C=C/c1ccc(OC)cc1 (stereo not given),inactive
7,O=C(O)CS,inactive
8,CC1(C)[C@@H]2CC[C@@]1(C)C(=O)C2,inactive
9,CCCN(CCC)S(=O)(=O)c1ccc(C(=O)O)cc1,inactive
10,CCC1(c2ccccc2)C(=O)NCNC1=O,inactive
11,Nc1ccc(S(=O)(=O)c2ccc(N)cc2)cc1,inactive
12,CC(C)(Oc1ccc(C2CC2(Cl)Cl)cc1)C(=O)O (stereo not given),inactive
13,CC(O)CN(CCN(CC(C)O)CC(C)O)CC(C)O (stereo not given),inactive
14,N=C(N)c1ccc(OCCCCCOc2ccc(C(=N)N)cc2)cc1,inactive
15,O=c1ccc2ccccc2o1,inactive
16,Oc1ccc(/C=C/c2cc(O)cc(O)c2)cc1,inactive
17,C/C=C/c1ccc(OC)cc1,inactive
18,COC(=O)[C@H](Cc1ccccc1)NC(=O)[C@@H](N)CC(=O)O (H-Asp-Phe-OMe),inactive
19,CNC[C@H](O)c1cccc(O)c1,inactive
20,CC(O)C(=O)O (stereo not given),inactive

row,SMILES,outcome
1,NC(N)=O,inactive
2,Cc1cc(=O)[nH]c(=S)[nH]1,inactive
3,O=C(c1ccccc1)C(O)c1ccccc1 (stereo not given),inactive
4,O=C(O)CCC(=O)O,inactive
5,O=C(O)c1cccc([N+](=O)[O-])c1,inactive
6,C1N2CN3CN1CN(C2)C3,inactive
7,COc1ccc2[nH]cc(CCNC(C)=O)c2c1,inactive
8,O=C(O)CCCCCCCC(=O)O,inactive
9,Cn1cc[nH]c1=S,inactive
10,O=C(C1CCCCC1)N1CC(=O)N2CCc3ccccc3C2C1 (stereo not given),inactive
11,CCCCC1C(=O)N(c2ccccc2)N(c2ccccc2)C1=O,inactive
12,NNC(=O)c1ccncc1,inactive
13,O=C1NC(=O)c2ccccc21,inactive
14,O=C(O)CCCCC(=O)O,inactive
15,O=C(O)c1cccnc1,inactive
16,C[C@]12C=CC(=O)C=C1CC[C@@H]1[C@@H]2[C@@H](O)C[C@@]2(C)[C@H]1CC[C@]2(O)C(=O)CO,inactive
17,CC(=O)Nc1nnc(S(N)(=O)=O)s1,inactive
18,Cc1noc(NS(=O)(=O)c2ccc(N)cc2)c1C,inactive
19,O=C(O)c1cc(N=Nc2ccc(S(=O)(=O)Nc3ccccn3)cc2)ccc1O,inactive
20,O=NO,inactive
